Assay results: PubChem BioAssay (NCI)
The panel holds about 79,000 compounds, 15% with a hit somewhere; the sample as a whole holds those more often. A number with no mark means an inactive call. Calls of active or inactive are those of the source. No stated cut-off is given here; in the data, active means growth inhibition above about 70%; inactive means the rest.

Assay: NCI Yeast Anticancer Drug Screen. Data for the cln2 rad14 strain (AID 165);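 further: 0% = growth equal to vehicle treated cultures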
Conditions: S. cerevisiae cln2 rad14 strain, at 50.0 µM, active compounds read high
Method in brief: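 Growth of compound-exposed yeast (cln2 rad14 genotype) measured and expressed as inhibition relative to vehicle.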

SMILES | growth inhibition
CNC(=O)c1ccccc1C(O)c1ccc(C)cc1 (stereo not given) | 23.4%
CCN(CCC#N)c1cccc(C)c1 | 9.8%
C=CCN(CC=C)C(=O)C(=C)C | 2.6%
CC(=O)Nc1cc(-c2ccccc2)cc(-c2ccccc2)c1 | 1.5%
Nc1cc(=O)[nH]c(=S)n1-c1ccccc1 | -16.1%
CCCCN(CCCC)/C(=C/C(=O)OC)C(=O)OC | 14.2%
Oc1ccc2c(c1)-c1ccccc1C2 | 17.2%
Cc1ccccc1N=Nc1c(-c2ccccc2)nn(C(N)=S)c1-c1ccccc1 | 4.05%
COc1ccc(CC(NC(=O)OCc2ccccc2)C(=O)O)cc1 (stereo not given) | -52.1%
Nc1cccc(CC(=O)c2ccccc2)n1 | -8.55%
CN(C)CC(C)(C)C(=O)c1ccc(F)cc1 | 3.55%
CCCC1OCC(O)C(C(O)C(=O)CN(Cc2ccccc2)Cc2ccccc2)O1 (stereo not given) | -9.5%
O=C1C2C3C=CC(C2C(=O)N1COP(=O)(O)O)C1C2C(=O)N(COP(=O)(O)O)C(=O)C2C31 (stereo not given) | 19.1%
Cc1nc[nH]c(=O)c1N | 0.9%
Cc1ccc(N2N=S=CC2=O)cc1 | 13.4%
CC(C)(CCCCC(C)(C)C1NC(=O)N1)C1NC(=O)N1 | -46.5%
CCCCCCC(=O)OC(C)CC(C)C (stereo not given) | -11.2%
NNC(=O)CC(=O)Nc1ccccc1F | 7.15%
Cn1c(=O)c2[nH]c(CCCCCc3nc4c([nH]3)c(=O)n(C)c(=O)n4C)nc2n(C)c1=O | -18.5%
CCCCCOc1ccc2ccccc2c1 | -20.9%

SMILES | growth inhibition
CC(O)(CNS(=O)(=O)c1ccccc1)c1ccccc1 (stereo not given) | -36.9%
O=C(/C=C/c1ccc(OCCSCCCCCCCCCCSCCOc2ccc(/C=C/C(=O)c3ccc(Cl)cc3)cc2)cc1)c1ccc(Cl)cc1 | 13.7%
CS(=O)(=O)CC(O)(c1ccccc1)c1ccccc1 | -13.3%
CC1=CC(O)C(Br)C(C)(C)C12CCC(C)(Cl)C(Br)C2 (stereo not given) | 81.8% (active)
NCCCC(N)C(=O)O (stereo not given) | -12.7%
CCOC(=O)Nc1nc2c(s1)c([N+](=O)[O-])cn2C | 2.45%
COCCNC1CCC2(SCCS2)c2[nH]c3ccccc3c21 (stereo not given) | -14%
Nc1nc(Sc2ccccn2)ccc1[N+](=O)[O-] | -27.1%
CC(=O)Nc1ccc(N=C2c3ccccc3-c3ccc([N+](=O)[O-])cc32)cc1 | -11.7%
O=C(NNC(=O)c1ccc(Cl)c(Cl)c1)c1ccc(Cl)c(Cl)c1 | 6.15%
O=S(=O)(NCCNS(=O)(=O)c1ccccc1)c1ccccc1 | -44.5%
O=C(Nc1ccc(Cl)c(Cl)c1)c1ccc(Cl)cc1 | 8.2%
Nc1nc2ccccc2[nH]1 | 0.8%
CC1C(c2ccccc2)OC(c2ccccc2)N1C (stereo not given) | 55.4%
CCCOc1ccc(OCC(=O)c2ccccc2)cc1 | 5.3%
COc1cc(/C=C\C(=O)c2cccc([N+](=O)[O-])c2)cc(OC)c1OC | 12.5%
O=C([O][Sb]([O]C(=O)C(Br)Br)([c]1ccccc1)([c]1ccccc1)[c]1ccccc1)C(Br)Br | -14.2%
C[N+]1(CCC[N+]2(C)CCC3(CCCCC3)CC2)CCOCC1 | -4.8%
CCCCCCCCCCCCCCCCCN(C)C(=O)OCC | -114%
O=c1oc2ccccc2c2c1Sc1ccccc1N2 | 12.8%
